Results reported in PubChem BioAssay (Tox21).
The source made the active and inactive calls. Unless noted, the call rests on the fitted dose curve; in most records, active means well fitted curve in the direction sought with a large enough effect in the repeat runs; inconclusive means weak or mixed curves; inactive means no such curve, though single readings can be large; an effect the other way counts as inactive or inconclusive.

Experiments:
[1] = qHTS assay for small molecules that induce genotoxicity in human embryonic kidney cells expressing luciferase-tagged ATAD5 (AID 651632); further: nearly all actives have a fitted effect of over 15% in size; further: potency means the concentration at half of the fitted maximal effect
Summary of the method: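 Test compounds were delivered by pin tool onto HEK293T reporter cells (2,000/well) expressing ATAD5 fused to luciferase. After 16 hr at 37C, 5% CO2, Amplite was added for 30 min at room temperature and luminescence was measured.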

[2] = qHTS assay for small molecule agonists of the p53 signaling pathway - cell viability (AID 651633; calls by dose curve; further: nearly all actives have a fitted effect of over 30% in size; further: potency means the concentration at half of the fitted maximal effect)
Summary of the method: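 p53RE-bla cells, seeded at 4,000 per well and rested 5 h at 37 C/5% CO2, received compounds in DMSO for 16 h at 37 C. CellTiter-Glo was then added, and luminescence was read after 30 min at room temperature to gauge cytotoxicity.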

[3] = qHTS assay for small molecules that induce genotoxicity in human embryonic kidney cells expressing luciferase-tagged ATAD5 - cell viability (AID 651634; calls by dose curve; further: nearly all actives have a fitted effect of over 25% in size; further: potency means the concentration at half of the fitted maximal effect)
Summary of the method: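 Quantitative high-throughput format. HEK293T cells expressing ATAD5 fused to luciferase were plated at 2,000 cells/well and treated 15.5 hr with compound versus DMSO. Viability was determined by fluorescent live-cell protease substrate, 30 min at 37C.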

[4] = qHTS assay for small molecule disruptors of the mitochondrial membrane potential - cell viability (AID 720634; calls by dose curve; further: nearly all actives have a fitted effect of over 20% in size; further: potency means the concentration at half of the fitted maximal effect)
Summary of the method: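 Same-well counter-screen: following the MMP dye addition, CellTiter-Glo was added to 1 hr compound-treated HepG2 cells and luminescence read after 30 min at room temperature.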

[5] = qHTS assay to test for compound auto fluorescence at 590 nm (red) in HepG2 cells (AID 720674); further: on the % scale 0 is the no-effect control and ±100 the full control effect
Summary of the method: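 Rose Bengal sodium served as the red fluorophore standard. HepG2 monolayers (overnight attachment, MEM with 10% FBS) were exposed to test compounds for 1 hr at 37 C and read at Ex 540/Em 590 nm.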

[6] = qHTS assay to test for compound auto fluorescence at 535 nm (green) in HepG2 cells (AID 720675); further: potency means the concentration at half of the fitted maximal effect
[7] = qHTS assay to test for compound auto fluorescence at 590 nm (red) in HEK293 cells (AID 720679); further: on the % scale 0 is the no-effect control and ±100 the full control effect
Summary of the method: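 Plates of HEK293 cells (10% dialyzed FBS) are treated with 23 nL compound or DMSO vehicle after a 4-5 hr attachment period, incubated overnight at 37C, and read for red fluorescence at 540/590nm.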

[8] = qHTS assay to test for compound auto fluorescence at 535 nm (green) in HEK293 cells (AID 720680); further: on the % scale 0 is the no-effect control and ±100 the full control effect
[9] = qHTS assay to test for compound auto fluorescence at 460 nm (blue) in HEK293 cell free culture (AID 720681); further: on the % scale 0 is the no-effect control and ±100 the full control effect
Summary of the method: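 Test compounds were pinned into cell-free culture medium (DMEM with 10% FBS) and fluorescence was read directly at Ex/Em 405/460 nm. Signals were expressed as fluorescence equivalents of triamterene, with DMSO vehicle as control.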

[10] = qHTS assay to test for compound auto fluorescence at 535 nm (green) in HEK293 cell free culture (AID 720682); further: on the % scale 0 is the no-effect control and ±100 the full control effect
Summary of the method: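 Steps: dispense DMEM/10% FBS into empty wells; pin in compound or DMSO; measure fluorescence at 485/535 nm. Values are fluorescein equivalents.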

[11] = qHTS assay to test for compound auto fluorescence at 590 nm (red) in HEK293 cell free culture (AID 720683); further: on the % scale 0 is the no-effect control and ±100 the full control effect
Summary of the method: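 Tox21 10K library compounds were pinned into cell-free DMEM with 10% FBS and fluorescence was read at excitation 540 nm. Activity is expressed as Rose Bengal sodium equivalency.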

[12] = qHTS assay to test for compound auto fluorescence at 590 nm (red) in HepG2 cell free culture (AID 720684); further: on the % scale 0 is the no-effect control and ±100 the full control effect
Summary of the method: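 Ex 540 / Em 590 nm read of compound in cell-free MEM (10% FBS). Rose Bengal sodium reference.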

[13] = qHTS assay to test for compound auto fluorescence at 460 nm (blue) in HepG2 cell free culture (AID 720685); further: on the % scale 0 is the no-effect control and ±100 the full control effect
Summary of the method: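 Cell-free plates of MEM plus 10% FBS received 23 nL compound or DMSO vehicle; blue-channel (405/460 nm) intensity scored against triamterene as reference fluorophore.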

[14] = qHTS assay to test for compound auto fluorescence at 535 nm (green) in HepG2 cell free culture (AID 720686); further: on the % scale 0 is the no-effect control and ±100 the full control effect
[15] = qHTS assay to test for compound auto fluorescence at 460 nm (blue) in HepG2 cells (AID 720687); further: on the % scale 0 is the no-effect control and ±100 the full control effect
Summary of the method: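 Cells (2,000/well in MEM with 10% FBS) attached overnight at 37 C, then were exposed to compound or DMSO for 1 hr at 37 C, 5% CO2. Fluorescence read at Ex/Em 405/460 nm, expressed as triamterene-equivalent signal.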

[16] = target: Glucocorticoid receptor (Homo sapiens) (UniProt P04150); experiment: qHTS assay to identify small molecule agonists of the glucocorticoid receptor (GR) signaling pathway (AID 720691; active means well fitted activation curve with a large enough effect in the signal ratio in the repeat runs, not every such curve was filed as active; inconclusive means weak or mixed curves, or effect the other way; inactive means no such curve, though single readings can be large or run the other way; the % refers to the signal ratio; further: potency means the concentration at half of the fitted maximal effect); details: GR-bla HeLa, beta-lactamase reporter ratio, 18 h; activation: at 62.4 µM (top of the series)
Chain of Glucocorticoid receptor (Homo sapiens) (P04150 whole entry, looked up): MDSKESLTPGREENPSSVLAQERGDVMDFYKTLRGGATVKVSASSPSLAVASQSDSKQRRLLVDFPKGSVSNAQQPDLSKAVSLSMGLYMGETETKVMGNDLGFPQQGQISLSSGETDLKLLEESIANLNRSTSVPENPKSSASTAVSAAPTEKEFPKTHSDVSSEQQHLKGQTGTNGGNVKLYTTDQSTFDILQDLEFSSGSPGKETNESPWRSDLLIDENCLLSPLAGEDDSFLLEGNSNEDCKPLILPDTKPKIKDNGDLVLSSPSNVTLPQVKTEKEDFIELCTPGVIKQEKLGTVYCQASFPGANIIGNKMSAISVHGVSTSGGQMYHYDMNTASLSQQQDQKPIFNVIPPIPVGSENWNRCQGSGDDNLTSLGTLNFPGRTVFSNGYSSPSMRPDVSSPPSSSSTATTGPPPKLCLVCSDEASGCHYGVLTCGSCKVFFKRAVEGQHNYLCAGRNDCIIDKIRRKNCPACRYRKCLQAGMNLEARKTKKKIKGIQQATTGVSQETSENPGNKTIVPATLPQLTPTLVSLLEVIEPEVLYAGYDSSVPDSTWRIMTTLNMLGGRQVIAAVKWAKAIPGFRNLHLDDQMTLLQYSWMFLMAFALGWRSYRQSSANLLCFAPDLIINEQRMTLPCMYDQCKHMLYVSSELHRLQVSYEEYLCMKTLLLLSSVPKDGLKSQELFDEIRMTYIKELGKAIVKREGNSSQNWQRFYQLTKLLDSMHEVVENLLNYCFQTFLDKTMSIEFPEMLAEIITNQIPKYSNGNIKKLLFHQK
Summary of the method: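 A HeLa cervical cancer line expressing GR and a glucocorticoid response element-driven beta-lactamase gene is treated with compounds for 18 h; LiveBLAzer B/G FRET substrate is then applied and fluorescence read.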

[17] = target: Glucocorticoid receptor (Homo sapiens) (UniProt P04150); experiment: qHTS assay to identify small molecule antagonists of the glucocorticoid receptor (GR) signaling pathway (AID 720692; active means well fitted inhibition curve with a large enough effect in the signal ratio in the repeat runs, not every such curve was filed as active; inconclusive means weak or mixed curves, or effect the other way; inactive means no such curve, though single readings can be large or run the other way; the % refers to the signal ratio; further: potency means the concentration at half of the fitted maximal effect)
Summary of the method: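 GRE-bla HeLa line, dex-stimulated (5 nM final). Compound exposure 18 h, 37 C. Beta-lactamase FRET read after 2 h RT substrate.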

[18] = qHTS assay for small molecule disruptors of the mitochondrial membrane potential (AID 720635); further: potency means the concentration at half of the fitted maximal effect
Summary of the method: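 HepG2 cells (2,000/well) attached overnight at 37C, then took compound for 1 hr at 37C, 5% CO2. Mito-MPS dye was added for 30 min; fluorescence was read at 490/535 nm (monomers) and 540/590 nm (aggregates).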

[19] = qHTS assay to test for compound auto fluorescence at 460 nm (blue) in HEK293 cells (AID 720678); further: on the % scale 0 is the no-effect control and ±100 the full control effect
Summary of the method: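 After cell attachment (4-5 hr, 37C), compounds were pinned onto HEK293 monolayers in 10% dialyzed FBS medium. The blue channel (405/460 nm) was read following overnight culture. Equivalency was calculated against triamterene.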

Cc1cc(CCN2CCN(c3nsc4ccccc34)CC2)cc2c1NC(=O)CC2(C)C
active: Potency [2] 43.3 µM | Potency [3] 61.1 µM | Potency [4] 54.5 µM
inactive: Potency [1] | Potency [5] | Potency [6] | Potency [7] | outcome [8] | Potency [9] | outcome [10] | Potency [11] | Potency [12] | Potency [13] | Potency [14] | Potency [15]

CCCCC(CC)COC(=O)c1ccccc1C(=O)O (stereo not given)
active: Potency [17] 39.6 µM
inactive: Potency [1] | Potency [2] | Potency [3] | Potency [4] | Potency [5] | Potency [6] | Potency [7] | outcome [8] | Potency [9] | outcome [10] | Potency [11] | Potency [12] | Potency [13] | Potency [14] | Potency [15] | Potency [16]

Nc1ccc(N)c2ccccc12
active: Potency [2] 15.3 µM | Potency [3] 15.3 µM | Potency [4] 13.7 µM | Potency [18] 0.153 µM | Potency [6] 8.91 µM
inactive: Potency [1] | Potency [5] | Potency [7] | outcome [8] | Potency [9] | outcome [10] | Potency [11] | Potency [12] | Potency [13] | Potency [15]

Nc1c(Cl)cc(Cl)cc1Cl
inactive: Potency [1] | Potency [2] | Potency [3] | Potency [4] | Potency [6] | Potency [19] | Potency [7] | outcome [8] | Potency [9] | outcome [10] | Potency [11] | Potency [12] | Potency [13] | Potency [14] | Potency [15] | Potency [16] | Potency [17]

Cc1onc(-c2ccccc2Cl)c1C(=O)N[C@@H]1C(=O)N2[C@@H]1SC(C)(C)[C@@H]2C(=O)O
inactive: Potency [1] | Potency [2] | Potency [3] | Potency [4] | fluorescence, % of fluorescein control [6] -0.13% [at 18.6 µM] | fluorescence, % of fluorescein [8] 0.0884% [at 18.6 µM] | fluorescence, % of fluorescent control [9] 0.0563% [at 18.6 µM] | activity change [10] 0.0013% [at 18.6 µM] | fluorescence, % of fluorescent control [11] 0.401% [at 18.6 µM] | fluorescence, % of Rose Bengal [12] -0.203% [at 18.6 µM] | fluorescence, % of fluorescent control [13] 0.0226% [at 18.6 µM] | fluorescence, % of fluorescein control [14] 0.101% [at 18.6 µM] | fluorescence, % of fluorescent control [15] 0.0164% [at 18.6 µM] | Potency [16]

OC1(c2ccc(Cl)c(C(F)(F)F)c2)CCN(CCCC(c2ccc(F)cc2)c2ccc(F)cc2)CC1
inactive: Potency [1] | Potency [4] | Potency [5] | Potency [6] | Potency [19] | Potency [7] | outcome [8] | Potency [9] | outcome [10] | Potency [11] | Potency [12] | Potency [13] | Potency [14] | Potency [15]
active: Potency [2] 9.44 µM | Potency [3] 23.7 µM

C[n+]1cc2c3c(ccc2c2ccc4cc5c(cc4c21)OCO5)OCO3
inactive: Potency [1] | Potency [6] | Potency [7] | outcome [8] | Potency [9] | outcome [10] | Potency [11] | Potency [12] | Potency [13] | Potency [15]
active: Potency [2] 1.5 µM | Potency [3] 11.9 µM | Potency [4] 11.9 µM | Potency [18] 8.41 µM

CCCC/C=C/CCCCO
inactive: Potency [1] | Potency [2] | Potency [3] | Potency [4] | Potency [5] | Potency [6] | Potency [19] | Potency [7] | outcome [8] | Potency [9] | outcome [10] | Potency [11] | Potency [12] | Potency [13] | Potency [14] | Potency [15] | Potency [16] | Potency [17]

CCCC(C)c1ccccc1O (stereo not given)
active: Potency [18] 30.6 µM
inactive: Potency [1] | Potency [2] | Potency [3] | Potency [4] | Potency [5] | Potency [6] | Potency [7] | outcome [8] | Potency [9] | outcome [10] | Potency [11] | Potency [12] | Potency [13] | Potency [14] | Potency [15] | Potency [16] | Potency [17]

Oc1cc2ccccc2c2ccccc12
inactive: Potency [1] | Potency [6] | Potency [19] | Potency [7] | outcome [8] | Potency [9] | outcome [10] | Potency [11] | Potency [12] | Potency [13] | Potency [14] | Potency [15]
active: Potency [2] 6.11 µM | Potency [3] 17.2 µM | Potency [4] 19.3 µM | Potency [18] 0.969 µM | Potency [17] 19.5 µM

CCCCCCCCCCCCCC[P+](CCCC)(CCCC)CCCC (tested in a mixture with another compound)
inactive: Potency [1] | Potency [6] | Potency [19] | Potency [7] | outcome [8] | Potency [9] | outcome [10] | Potency [11] | Potency [12] | Potency [13] | Potency [14] | Potency [15]
active: Potency [2] 27.5 µM | Potency [3] 48.9 µM | Potency [4] 61.5 µM | Potency [18] 0.69 µM

Cc1cc(O)c(C(C)(C)C)cc1C(C)(C)C
active: Potency [2] 9.69 µM | Potency [3] 15.4 µM | Potency [4] 15.4 µM | Potency [18] 0.969 µM
inactive: Potency [1] | Potency [5] | Potency [6] | Potency [7] | outcome [8] | Potency [9] | outcome [10] | Potency [11] | Potency [12] | Potency [13] | Potency [14] | Potency [15]

CC(C)n1nc(-c2cc3cc(O)ccc3[nH]2)c2c(N)ncnc21
inactive: Potency [4] | Potency [5] | Potency [6] | Potency [19] | Potency [7] | outcome [8] | Potency [9] | outcome [10] | Potency [11] | Potency [12] | Potency [13] | Potency [15]
active: Potency [1] 9.44 µM | Potency [2] 26.6 µM | Potency [3] 0.75 µM

C[C@]12CCC(=O)C=C1CC[C@@H]1[C@@H]2[C@@H](O)C[C@@]2(C)[C@H]1CC[C@]2(O)C(=O)COC(=O)CCC(=O)O
active: Potency [16] 0.848 µM [inconclusive]
inactive: Potency [1] | Potency [2] | Potency [3] | Potency [4] | Potency [5] | Potency [6] | Potency [19] | Potency [7] | outcome [8] | Potency [9] | outcome [10] | Potency [11] | Potency [12] | Potency [13] | Potency [14] | Potency [15]
